In all, about 410,000 compounds went through this assay and about 18,000 (4.4%) were called active. Another 7% or so got no clear call; they are omitted. What follows is part of a selection rich in actives, with near analogues and random picks from the rest. Unmarked numbers belong to inactive results. No stated cut-off is given here; in the data, active means activity change below about -60%; inconclusive means no clear call, values can overlap the other calls; inactive means above about -39%.
Assay: qHTS Assay for inhibitors of the human cytomegalovirus (HCMV)
Conditions: HFF cells, HCMV-luciferase reporter, 72 h; at 57.5 µM; active compounds read low
In short: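 Cell-based, HFFs, 1000 cells/well, 16 h 37C; cpds in DMSO + HCMV-luc, MOI 1 PFU/cell; 72 h 37C; OneGlo luminescence after 5 min RT; norm. to buffer vs Salinomycin 10uM.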
On the % scale 0 is the no-effect control and ±100 the full control effect.

Row | SMILES | activity change, negative = inhibition
1 | CCOCCn1ccc2c(OCC(=O)NCc3ccc(C)cc3)cccc2c1=O | 22.4%
2 | COc1ccc(CNc2c(CO)cnc3c2cnn3C)cc1 | -66.6% (active)
3 | Cc1ccc(-n2ncc3c(N4CCC(C(N)=O)CC4)ncnc32)cc1 | 80.5%
4 | COC(=O)c1c(C)oc2ccc(N(C(=O)Oc3ccccc3)S(=O)(=O)c3ccccc3)cc12 | -63.7% (active)
5 | O=C(Nc1ccccc1Cl)N1CCC(CN2CCCCC2)CC1 | -10.2%
6 | CCN(C(=O)CN1CCN(Cc2ccccc2)CC1)c1c(N)n(Cc2ccccc2)c(=O)[nH]c1=O | 3.73%
7 | Cc1cc2oc(=O)cc(CN(C)Cc3ccc(OC(F)F)cc3)c2cc1Cl | 26.8%
8 | CC(C)NC(=O)c1ccc(Sc2ccccc2)c([N+](=O)[O-])c1 | -15.4%
9 | CCOC(=O)c1ccn(S(=O)(=O)c2ccc(C)cc2)c1-c1ccccc1 | -18.7%
10 | CC1=NN(C(=O)CCc2ccccc2O)C(O)(C(F)(F)F)C1 (centres undefined) | -66% (active)
11 | C=CCn1c(SCC(N)=O)nnc1-c1cc2c(s1)CCC(CC)C2 (centres undefined) | -11.3%
12 | CCOc1ccc(N(CC)C(=O)C2CCN(S(=O)(=O)c3cccc4nonc34)CC2)cc1 | -9.41%
13 | Cc1ccc(-n2nc(C)c3c(C)cc(=O)n(CC(=O)Nc4ccc(C(C)C)cc4)c32)cc1 | 11%
14 | CC(=O)Nc1ccc2nc(SCCOc3cc(C)cc(C)c3)sc2c1 | -35%
15 | CC1(C(=O)NS(=O)(=O)c2cccs2)CCN1C(=O)Cc1ccc(-c2ccccc2)cc1 (centres undefined) | -1.93%
16 | COC(=O)c1c(NC(=O)c2ccc(S(=O)(=O)N3CCOCC3)cc2)sc2c1CCN(C(C)C)C2 | -4.29%
17 | COc1ccc(C)cc1NC(=O)C(=O)NCCc1sc(-c2cccc(C)c2)nc1C | -4.02%
18 | CC(C)CC1NC(=O)c2cc(Cl)ccc2-n2c1nc1ccccc1c2=O (centres undefined) | -99.6% (active)
19 | COC(=O)c1cnc(N2CCN(c3ccccc3OC)CC2)c2ccccc12 | -6.88%
20 | CC12CCC(=O)N1C(C(=O)NCCN1C(=O)S/C(=C\c3ccccc3F)C1=O)CS2 (centres undefined) | -21.8%
21 | Cn1c(=O)oc2cc(S(=O)(=O)NCCC(=O)NCc3ccccc3Cl)ccc21 | -30.3%
22 | O=c1c2ccccc2nc2n1C(CSCc1cccc(C(F)(F)F)c1)CS2 (centres undefined) | -67.5% (active)

Row | SMILES | activity change, negative = inhibition
23 | O=C(Nc1ccccc1Cl)N1CCN(c2ccc3nncn3n2)CC1 | -11.9%
24 | O=C(Nc1cc(C(F)(F)F)ccc1Cl)c1ccc2c(c1)CCN2S(=O)(=O)c1ccccc1 | -29.1%
25 | Cc1c(C(=O)N(C)C)sc2c1c(=O)n(-c1ccc(F)cc1)c(=O)n2CC(=O)N(C)c1ccccc1 | 7.53%
26 | O=C(Nc1c(Br)cc2c(c1Br)Cc1cc([N+](=O)[O-])ccc1-2)C(Cl)Cl | -31.6%
27 | CC(C)Nc1nnc(SCC(=O)/C=C2\N(C)c3ccccc3C2(C)C)s1 | -65.1% (active)
28 | COC(=O)CC1Oc2ccccc2-n2cc(-c3ccccc3)nc21 (centres undefined) | -14.2%
29 | CCOC(=O)c1ccccc1NC(=O)c1sc2nc(-c3ccc(F)cc3)cn2c1C | -4.65%
30 | O=C1C=CN2CCCC2CC1 (centres undefined) | -5.48%
31 | Cc1c(Cl)cccc1NC(=O)C1CCCN(C(=O)c2cnn(-c3ccccc3)c2-n2cccc2)C1 (centres undefined) | -29.6%
32 | Cc1noc(/C=C/N(C)C)c1S(=O)(=O)N1CCCC(C(=O)Nc2cccc(F)c2)C1 (centres undefined) | 4.81%
33 | CSc1nnc(NC(=O)c2nc(S(=O)(=O)Cc3ccc(C)cc3)ncc2Cl)s1 | -102% (active)
34 | COc1ccc(N2CCN(C(=O)c3c(C)oc4nc(C)nc(N5CCCC5)c34)CC2)cc1 | 18.7%
35 | CCCNC(=O)C1(C)CCCN(Cc2c(C)nn(-c3ccccc3)c2C)C1 (centres undefined) | -77% (active)
36 | O=C(NNC(=O)C(O)c1ccccc1)NC1CCCCC1 (centres undefined) | -11.7%
37 | CCc1ccc(NC(=O)c2nn(-c3ccc(C)cc3)c(=O)n(C)c2=O)cc1 | -12.5%
38 | CC1=C(C(=O)Nc2ccccc2Cl)C(c2cccs2)n2ncnc2N1 (centres undefined) | -15.8%
39 | COc1ccc(NC(=O)Nc2ccc3nsnc3c2)cc1 | -62.9% (active)
40 | CCOc1cccc2sc(N3CCN(C(=O)C4CC4)CC3)nc12 | -12.2%
41 | CCN(CC)c1ccc(NS(=O)(=O)c2cc(-c3cc(C)no3)ccc2C)c(C)c1 | 0%
42 | CCn1cc2nc(SCc3ccccc3Cl)n(CCc3ccccc3)c(=O)c2n1 | -14.7%
43 | CCOC(=O)[C@]12CCCC=C1N(Cc1ccc3c(c1)OCO3)C(=O)[C@H](CC(=O)NCc1cccs1)C2 | 6%
44 | Cc1ccc2cccc(NC(=O)c3ccc(OC(C)C)cc3)c2n1 | 9.69%

Source: PubChem BioAssay AID1259415 (National Center for Advancing Translational Sciences (NCATS), 2018)
